“And” between values parts separate entries of the source, which are not always exact repeats. Identical values can stand only once. Records with an inconclusive call do not appear. A call without a number means that no potency is given here. The source made the active and inactive calls. Unless noted, calls follow the shape of the full dose curve.
How the values were obtained:
[1] = Cell Viability - HepG2 (AID 433); conditions: qHTS;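 also: potency is read from the fitted curve at half-maximal effect; cells exposed to compound for 40 hours; potency for ATP loss meaning cytotoxicity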
How it was run: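 HepG2 cells, 1500 per well, treated 40 hr at 37 °C in complete medium; viability from intracellular ATP by CellTiter-Glo luminescence. Normalized to DMSO and 100 uM tamoxifen; AC50 from Hill fit of qHTS concentration-response.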

[2] = target: Mitogen-activated protein kinase 10 (Mus musculus) (UniProt Q61831); assay: JNK3 AlphaScreen Assay (AID 530; active = well fitted curve in either direction with a large enough effect, not every such curve was filed as active;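 also: kinase came from lysate of stimulated human HepG2 cells; signal reports phosphorylation of biotinylated GST-cJun 1-79 at Ser73 with 10 µM ATP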); conditions: JNK3 lysate, c-Jun phosphorylation; series mostly up to 57.1 µM
How it was run: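 qHTS titrations with 15 min compound pre-incubation before adding ATP (10 uM final). Read-out: AlphaScreen of Ser73-phosphorylated biotin-GST-cJun using HepG2 lysate JNK3 activated by IL-1β and TNFα.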

[3] = Cell Viability - NIH 3T3 (AID 541; active = well fitted curve in the direction sought with a large enough effect; an effect the other way counts as inactive or inconclusive;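 also: cells exposed to compound for 40 hours; nearly all actives have a fitted effect of over 25% in size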); conditions: NIH 3T3 cell viability, qHTS; activity change, negative = cytotoxicity: at 92.2 µM (top of the series)
How it was run: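 Cells seeded at 1000/well, rested 5 hr at 37 °C, then dosed and incubated 40 hr at 37 °C. CellTiter-Glo added, 20 min room temperature, luminescence read. AC50 by Hill fit.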

[4] = Cell Viability - LYMP2-001 (AID 921; active = well fitted curve in the direction sought with a large enough effect; an effect the other way counts as inactive or inconclusive;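 also: cells exposed to compound for 24 h at 37 °C; nearly all actives have a fitted effect of over 70% in size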); conditions: LYMP2-001 lymphoblastoid cell viability; series mostly up to 92.2 µM
How it was run: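 Human lymphoblastoid LYMP2-001 cells, 2500 per well, in complete medium, treated 24 h at 37 C. Viability from cellular ATP by CellTiter-Glo luminescence; AC50 from Hill-equation fits of qHTS concentration-response.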

[5] = qHTS assay for small molecule antagonists of peroxisome proliferator-activated receptor delta signaling (AID 588535; active = well fitted inhibition curve with a large enough effect in the signal ratio, with a control signal flat, not every such curve was filed as active; the % refers to the signal ratio;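 as to max response: cells co-treated with a PPAR-delta agonist as stimulator during compound exposure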); conditions: HEK293T PPARd-UAS-bla, beta-lactamase FRET ratio, 18 h; 460 nm channel
How it was run: (§1)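 Titrations were run on PPAR-delta-UAS-bla HEK293T cells in charcoal/dextran-stripped serum, incubated 18 h at 37 C. CCF4 fluorescence (460/530 nm) after 2 h RT; Hill equation yields IC50 and maximal response.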

[6] = target: Peroxisome proliferator-activated receptor delta (Homo sapiens) (UniProt Q03181); assay: as above; conditions: HEK293T PPARd-UAS-bla, beta-lactamase FRET ratio, 18 h; series mostly up to 76.7 µM
How it was run: as §1

[7] = target: Peroxisome proliferator-activated receptor gamma (Homo sapiens) (UniProt P37231); assay: qHTS assay for small molecule agonists of peroxisome proliferator-activated receptor gamma signaling (AID 588536; active = well fitted curve in the direction sought with a large enough effect in the signal ratio, with a control signal flat, not every such curve was filed as active; the % refers to the signal ratio); conditions: HEK293 PPARg-UAS-bla, beta-lactamase ratio, 16 h, percent of rosiglitazone response, DMSO as zero; series mostly up to 76.7 µM
How it was run: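 Compound treatment: 16 h, 37 C, HEK293 GeneBLAzer cells. Detection: CCF4, 2 h RT. Values: Hill-fit EC50, efficacy as % of 2 uM rosiglitazone.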

[8] = target: Peroxisome proliferator-activated receptor gamma (Homo sapiens) (UniProt P37231); assay: qHTS assay for small molecule antagonists of peroxisome proliferator-activated receptor gamma signaling (AID 588537; active = well fitted inhibition curve with a large enough effect in the signal ratio, with a control signal flat, not every such curve was filed as active; the % refers to the signal ratio;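 also: reporter cells co-stimulated with 50 nM rosiglitazone agonist during compound treatment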); conditions: HEK293 PPARg-UAS-bla, beta-lactamase ratio, antagonist mode; series mostly up to 76.8 µM
How it was run: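 Antagonist-mode β-lactamase reporter screen run as a titration series. HEK293 PPARγ-UAS-bla cells are stimulated with rosiglitazone (50 nM final) for 16 h, then CCF4 is read at 460/530 nm. Data are scaled between DMSO and rosiglitazone and fitted to the Hill equation.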

[9] = target: Vitamin D3 receptor (Homo sapiens) (UniProt P11473); assay: qHTS assay for small molecule antagonists of vitamin D receptor signaling (AID 588541); conditions: HEK293T VDR-UAS-bla, beta-lactamase ratio, antagonist mode; series mostly up to 76.7 µM;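 also: receptor activated by calcitriol during compound treatment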
How it was run: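 Antagonist-mode beta-lactamase reporter assay: HEK293T VDR-UAS-bla cells were exposed to titrated compound alongside 1-alpha,25-dihydroxyvitamin D3 at 3 nM final for 16 h. Values were normalized to the 50 nM agonist control and DMSO basal, with IC50 and efficacy from Hill equation fits.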

[10] = target: Thyroid hormone receptor beta (Homo sapiens) (UniProt P10828); assay: qHTS assay for small molecule antagonists of thyroid hormone receptor beta signaling (AID 588547; active = well fitted inhibition curve with a large enough effect in the signal ratio, with a control signal flat, not every such curve was filed as active; the % refers to the signal ratio;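 also: cells stimulated with 0.4 nM T3 agonist during compound exposure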); conditions: TR-UAS-bla HEK293, beta-lactamase ratio, antagonist mode, 18 h
How it was run: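 Inhibition of T3-driven (0.4nM final) beta-lactamase reporter activity was measured over 0.59 nM to 92 uM compound after 18 h at 37 C. The cells were GripTite HEK293 TR-UAS-bla in charcoal/dextran-stripped serum, with CCF4 ratio read-out and IC50 from Hill fits.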

[11] = qHTS assay for small molecule activators of the nuclear factor-kappa B (NF-kB) signaling pathway (AID 651749; active = well fitted activation curve with a large enough effect in the signal ratio; the % refers to the signal ratio); conditions: NF-kB-bla ME-180 cells, beta-lactamase FRET ratio, 16 h; stronger effect = higher value
How it was run: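 Activation measured after 16 hr compound treatment at 37C, 5% CO2, of 2,000 ME-180 cells/well stably expressing an NF-kB response element–driven beta-lactamase reporter, via FRET-disruption fluorescence.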

[12] = qHTS assay to identify small molecules that stimulate interleukin-8 (IL-8) secretion (AID 651758; active = well fitted activation curve with a large enough effect in the signal ratio; the % refers to the signal ratio); conditions: HTRF ratio (665/615); series mostly up to 92.2 µM
How it was run: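 Secreted IL-8 measured homogeneously by TR-FRET (two labelled anti-IL-8 antibodies, 1-3 h at room temperature) after a 16 h, 37 C compound treatment of THP-1 cells at 2000 cells/well.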

[13] = qHTS assay for small molecule antagonists of the retinoid-related orphan receptor gamma (ROR-gamma) signaling pathway - cell viability counter screen (AID 720652; active = well fitted curve in the direction sought with a large enough effect in the repeat runs; an effect the other way counts as inactive or inconclusive;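 also: CHO reporter cells with doxycycline-induced ROR-gamma expression; compound exposure lasted 16 hr before ATP read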); conditions: RORgamma reporter cell line viability counter screen; series mostly up to 92.2 µM
How it was run: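 Steps: seed CHO cells bearing TET-inducible ROR and ROR response element-luciferase; rest 5 hr at 37 C; add compound, then doxycycline; incubate 16 hr; add CellTiter-Glo and read luminescence as ATP-based viability.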

[14] = target: Estrogen receptor (Homo sapiens) (UniProt P03372); assay: qHTS assay for small molecule agonists of estrogen receptor alpha signaling (AID 588514); conditions: ER-alpha-UAS-bla HEK293, beta-lactamase ratio, 18 h; series mostly up to 76.8 µM; also: nearly all actives have a fitted effect of over 70% in size
How it was run: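 Efficacy is expressed against 20 nM 17-beta-estradiol (100%) and DMSO basal (0%); EC50 from Hill equation. Assay: beta-lactamase reporter in ER-alpha-UAS-bla HEK 293 cells, 18 h compound incubation, CCF4 detection.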

[15] = target: Vitamin D3 receptor (Homo sapiens) (UniProt P11473); assay: qHTS assay for small molecule agonists of vitamin D receptor signaling (AID 588543); conditions: HEK293T VDR-UAS-bla, beta-lactamase ratio, 16 h; series mostly up to 76.8 µM
How it was run: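 VDR-UAS-bla HEK293T cells, 2000/well, 2% charcoal-stripped FBS; compound titration 16 h at 37 C; CCF4 beta-lactamase ratio read. Normalized to 50 nM 1-alpha,25-dihydroxyvitamin D3 (100%) and DMSO; Hill fit gives EC50, efficacy.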

[16] = MultiTox-Fluor Cytotoxicity Assay - LYMP1-002 - Dead Cells (AID 960; active = well fitted curve in the direction sought with a large enough effect; an effect the other way counts as inactive or inconclusive; also: nearly all actives have a fitted effect of over 60% in size); conditions: LYMP1-002 lymphoblastoid cells, dead-cell protease fluorescence; series mostly up to 46.1 µM
How it was run: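 Cells were plated, rested 5 hr, then treated with compound dilution series for 16 hr at 37 C. After adding substrate reagent and 60 min at room temperature, dead-cell protease fluorescence gave concentration-response curves fitted by the Hill equation.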

[17] = target: Glucocorticoid receptor (Homo sapiens) (UniProt P04150); assay: qHTS assay for small molecule agonists of glucocorticoid receptor signaling (AID 588532; active = well fitted curve in the direction sought with a large enough effect in the signal ratio, with a control signal flat; the % refers to the signal ratio); conditions: HeLa MMTV-bla, beta-lactamase ratio, agonist, 18 h; stronger effect = higher value; percent of dexamethasone control, DMSO zero
How it was run: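 Using MMTV-bla HeLa cells in medium with 1% stripped FBS and 25 mM HEPES, compounds were titrated and incubated overnight-length (18 h). Beta-lactamase cleavage of CCF4 was quantified by dual-emission fluorescence.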

[18] = target: Glucocorticoid receptor (Homo sapiens) (UniProt P04150); assay: qHTS assay for small molecule antagonists of glucocorticoid receptor signaling (AID 588533; active = well fitted inhibition curve with a large enough effect in the signal ratio, with a control signal flat, not every such curve was filed as active; the % refers to the signal ratio;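 also: cells stimulated with 2 nM dexamethasone as agonist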); conditions: HeLa MMTV-bla, GRE beta-lactamase ratio, antagonist mode, 18 h; series mostly up to 76.8 µM
How it was run: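 Antagonist-mode qHTS: compound titrations added to GRE-bla HeLa cells, then dexamethasone 2 nM final; 18 h, 37 C. CCF4 FRET fluorescence normalized to dexamethasone and DMSO; IC50 from Hill fit.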

[19] = Cell Viability - MRC5 (AID 434); conditions: MRC5 lung fibroblast viability, qHTS;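 also: potency is read from the fitted curve at half-maximal effect; cells exposed to compound for 40 hours at 37 °C; potency reflects cytotoxicity seen as loss of intracellular ATP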
How it was run: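 AC50 values come from Hill-equation fits of intracellular ATP loss, measured by CellTiter-Glo luminescence. Normal lung fibroblasts (MRC5) had 40 hr compound treatment at 37 C, normalized between DMSO and 100 uM tamoxifen.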

[20] = qHTS assay for small molecule agonists of the antioxidant response element (ARE) signaling pathway (AID 651741; active = well fitted activation curve with a large enough effect in the signal ratio; the % refers to the signal ratio); conditions: HepG2 ARE-bla reporter, beta-lactamase FRET ratio, 16 h; series mostly up to 96 µM
How it was run: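 Beta-lactamase reporter under ARE control in HepG2 cells, 2,000 per well, was induced by 16 h compound treatment at 37 C. Read-out was fluorescence from LiveBLAzer B/G FRET substrate after 2 h at room temperature.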

Peroxisome proliferator-activated receptor gamma (Homo sapiens), sequence (P37231 whole entry, looked up): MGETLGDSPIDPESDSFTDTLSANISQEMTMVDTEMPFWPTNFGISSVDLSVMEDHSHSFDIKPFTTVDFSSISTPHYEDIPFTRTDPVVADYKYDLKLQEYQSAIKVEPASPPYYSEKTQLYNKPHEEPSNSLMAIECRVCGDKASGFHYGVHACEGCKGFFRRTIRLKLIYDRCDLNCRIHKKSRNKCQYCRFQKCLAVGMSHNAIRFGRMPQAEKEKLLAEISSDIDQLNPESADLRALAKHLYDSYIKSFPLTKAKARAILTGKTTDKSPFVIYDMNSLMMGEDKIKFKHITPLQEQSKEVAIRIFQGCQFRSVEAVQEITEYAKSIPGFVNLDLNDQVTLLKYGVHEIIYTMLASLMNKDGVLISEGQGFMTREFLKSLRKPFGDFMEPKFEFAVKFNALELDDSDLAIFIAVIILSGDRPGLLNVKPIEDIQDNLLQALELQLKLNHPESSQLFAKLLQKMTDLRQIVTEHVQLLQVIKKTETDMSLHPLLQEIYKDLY
Peroxisome proliferator-activated receptor delta (Homo sapiens), sequence (Q03181 whole entry, looked up): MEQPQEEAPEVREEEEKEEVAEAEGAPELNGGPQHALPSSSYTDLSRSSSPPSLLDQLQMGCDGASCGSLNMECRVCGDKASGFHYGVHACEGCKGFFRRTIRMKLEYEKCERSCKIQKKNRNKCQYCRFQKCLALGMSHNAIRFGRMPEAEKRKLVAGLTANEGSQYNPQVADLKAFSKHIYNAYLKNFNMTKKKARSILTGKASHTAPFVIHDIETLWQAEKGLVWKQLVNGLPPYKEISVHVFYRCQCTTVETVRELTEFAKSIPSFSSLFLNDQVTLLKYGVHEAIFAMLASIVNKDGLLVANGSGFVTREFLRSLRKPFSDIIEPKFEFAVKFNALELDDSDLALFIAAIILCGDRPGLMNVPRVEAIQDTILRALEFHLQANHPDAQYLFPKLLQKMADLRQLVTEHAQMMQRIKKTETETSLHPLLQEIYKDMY
Vitamin D3 receptor (Homo sapiens), sequence (P11473 whole entry, looked up): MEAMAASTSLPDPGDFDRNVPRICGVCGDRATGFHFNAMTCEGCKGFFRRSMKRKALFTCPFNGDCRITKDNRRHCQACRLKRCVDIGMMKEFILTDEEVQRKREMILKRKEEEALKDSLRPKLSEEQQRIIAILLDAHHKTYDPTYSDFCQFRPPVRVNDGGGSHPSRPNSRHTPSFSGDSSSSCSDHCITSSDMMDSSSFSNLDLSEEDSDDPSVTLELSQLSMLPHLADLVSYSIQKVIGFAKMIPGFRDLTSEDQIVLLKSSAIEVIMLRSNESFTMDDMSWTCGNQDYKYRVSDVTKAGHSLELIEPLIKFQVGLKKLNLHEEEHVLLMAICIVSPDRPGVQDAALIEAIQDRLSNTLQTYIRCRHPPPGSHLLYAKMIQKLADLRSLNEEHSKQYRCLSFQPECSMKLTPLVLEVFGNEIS
Thyroid hormone receptor beta (Homo sapiens), sequence (P10828 whole entry, looked up): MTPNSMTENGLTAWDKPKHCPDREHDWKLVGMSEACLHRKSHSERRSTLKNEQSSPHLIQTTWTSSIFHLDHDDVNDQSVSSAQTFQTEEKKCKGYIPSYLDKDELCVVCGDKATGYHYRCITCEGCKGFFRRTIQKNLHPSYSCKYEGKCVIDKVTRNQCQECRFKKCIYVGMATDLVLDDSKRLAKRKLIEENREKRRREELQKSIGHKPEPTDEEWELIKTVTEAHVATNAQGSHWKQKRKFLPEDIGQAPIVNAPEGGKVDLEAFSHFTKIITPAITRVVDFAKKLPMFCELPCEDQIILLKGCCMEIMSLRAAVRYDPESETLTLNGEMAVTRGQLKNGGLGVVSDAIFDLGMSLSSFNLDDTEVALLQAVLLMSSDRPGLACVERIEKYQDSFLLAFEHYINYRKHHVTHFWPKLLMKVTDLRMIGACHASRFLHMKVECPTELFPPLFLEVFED
Glucocorticoid receptor (Homo sapiens), sequence (P04150 whole entry, looked up): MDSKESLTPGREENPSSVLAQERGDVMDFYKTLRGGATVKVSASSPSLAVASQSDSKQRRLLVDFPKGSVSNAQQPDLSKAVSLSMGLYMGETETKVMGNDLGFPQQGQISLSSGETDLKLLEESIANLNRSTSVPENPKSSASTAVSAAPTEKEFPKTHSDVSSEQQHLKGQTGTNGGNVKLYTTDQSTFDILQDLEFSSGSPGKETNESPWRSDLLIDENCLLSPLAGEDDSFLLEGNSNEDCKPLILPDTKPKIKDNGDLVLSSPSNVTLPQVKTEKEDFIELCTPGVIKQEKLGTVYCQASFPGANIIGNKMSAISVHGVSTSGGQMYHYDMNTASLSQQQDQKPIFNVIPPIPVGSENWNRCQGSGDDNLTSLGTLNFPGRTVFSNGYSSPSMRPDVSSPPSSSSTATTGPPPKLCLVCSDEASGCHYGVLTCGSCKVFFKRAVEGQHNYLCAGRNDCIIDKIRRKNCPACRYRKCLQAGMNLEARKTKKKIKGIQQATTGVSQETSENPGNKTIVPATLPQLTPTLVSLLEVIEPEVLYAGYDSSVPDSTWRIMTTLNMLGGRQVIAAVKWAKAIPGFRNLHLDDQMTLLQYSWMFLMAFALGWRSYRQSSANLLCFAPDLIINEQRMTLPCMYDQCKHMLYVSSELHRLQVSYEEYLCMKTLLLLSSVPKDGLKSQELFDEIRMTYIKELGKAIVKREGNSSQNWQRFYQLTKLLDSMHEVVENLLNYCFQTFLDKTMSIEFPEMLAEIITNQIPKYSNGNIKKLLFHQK
Estrogen receptor (Homo sapiens), sequence (P03372 whole entry, looked up): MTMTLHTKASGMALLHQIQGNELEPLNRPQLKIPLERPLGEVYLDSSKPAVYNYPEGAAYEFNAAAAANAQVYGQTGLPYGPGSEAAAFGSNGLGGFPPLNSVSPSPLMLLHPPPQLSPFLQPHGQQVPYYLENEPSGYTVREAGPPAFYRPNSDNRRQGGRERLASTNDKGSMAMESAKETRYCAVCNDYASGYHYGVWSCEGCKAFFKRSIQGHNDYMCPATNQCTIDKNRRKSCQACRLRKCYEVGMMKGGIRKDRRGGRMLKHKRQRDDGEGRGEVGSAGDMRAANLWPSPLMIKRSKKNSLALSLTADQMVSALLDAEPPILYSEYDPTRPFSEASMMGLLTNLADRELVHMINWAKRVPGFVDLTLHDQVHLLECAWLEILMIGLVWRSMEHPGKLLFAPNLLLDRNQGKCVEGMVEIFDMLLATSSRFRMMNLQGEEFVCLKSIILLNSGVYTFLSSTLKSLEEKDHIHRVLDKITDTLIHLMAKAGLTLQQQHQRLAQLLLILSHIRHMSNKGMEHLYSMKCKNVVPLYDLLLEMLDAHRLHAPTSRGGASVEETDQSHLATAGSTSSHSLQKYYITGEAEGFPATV

SMILES	Potency [1]	Potency [2]	Potency [3]	Potency [4]	max response [5]	outcome [6]	outcome [7]	Potency [8]	outcome [9]	activity change % (negative = inhibition) [10]	activation [11]	Potency [12]	Potency [13]	Potency [14]	outcome [15]	Potency [16]	activation [17]	outcome [18]	Potency [19]	Potency [20]
O=C(O)CBr	> 92 µM (inactive)	inactive	inactive	inactive	-19.5%	inactive	inactive	inactive	inactive	11.6% (inactive)	-0.961% (inactive)	inactive	inactive	–	–	–	–	–	–	–
Nc1ccc2ccccc2c1	> 92 µM (inactive)	inactive	inactive	inactive	–	–	inactive	–	–	–	–	inactive	–	inactive	inactive	–	–	–	–	–
Cl/C=C/CCl	> 92 µM (inactive)	inactive	–	inactive	5.14%	inactive	–	inactive	inactive	–	–	inactive	inactive	–	inactive	inactive	1.37% (inactive)	inactive	–	–
CN(C)C(=O)Nc1cccc(C(F)(F)F)c1	> 92 µM (inactive)	inactive	inactive	inactive	-0.756% and 6.11%	inactive	inactive	inactive	inactive	–	0.0409% (inactive) and 1.96% (inactive)	inactive	inactive	–	inactive	inactive	–	–	–	–
Oc1ccc(Cl)c(Cl)c1	> 92 µM (inactive)	–	–	inactive	-12.5%	inactive	inactive	inactive	inactive	–	–	–	inactive	–	inactive	inactive	–	–	> 92 µM (inactive)	–
CC(C)CC(C)N (stereo not drawn)	> 92 µM (inactive)	inactive	inactive	–	-20.2%	inactive	–	inactive	–	11.1% (inactive)	–	inactive	inactive	inactive	–	inactive	–	inactive	–	–
CCOP(=S)(OCC)SCCSCC	> 92 µM (inactive)	–	inactive	inactive	-12.4% and 3.79%	inactive	inactive	inactive	–	6.91% (inactive) and -9.69% (inactive)	-0.799% (inactive) and -0.139% (inactive)	–	–	–	–	inactive	13.6% (inactive)	inactive	> 92 µM (inactive)	inactive
BrCC(Br)C1CCC(Br)C(Br)C1 (stereo not drawn)	> 92 µM (inactive)	–	–	inactive	–	–	inactive	–	–	5.99% (inactive)	-1.21% (inactive)	–	–	–	–	inactive	3.61% (inactive)	–	> 92 µM (inactive)	–

— PubChem BioAssay (NCATS)
